The nature of assay [1]: E. coli DRC41 culture turbidity changes, primary screen, E. coli filamentation inducer project, strain DRC41, OD650, 48 h (AID 1152).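 Also: E. coli MC1000 strain DRC41 lacking acrAB efflux pump and sulA.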 The conditions noted are these: E. coli DRC41 (acrAB sulA), higher = more signal, called active from +8 up or from −8 down.
Assay [2] can be described thus: small-molecule binders of probe aLefty1, primary screen, biochemical, small-molecule microarray, 635/667 nm fluorescence (AID 1153).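 Also: score merges spot fluorescence with signal-to-noise ratio from the scanned slide images.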 The conditions noted are these: higher = more signal.
Assay [3] in a line: PSAC antagonists in infected red cells, primary screen, cell-based, P. falciparum Indochina, OD700, 1 h (AID 1154). As to conditions: P. falciparum Indochina infected RBC osmotic lysis, higher = more signal, called active from +8 up or from −8 down.
Assay [4] is described as follows: PSAC antagonists in infected red cells, primary screen, cell-based, P. falciparum Indochina, OD700, 2 h (AID 1155).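 Also: lysis reports solute entry through the parasite surface anion channel PSAC; channel blockers reduce lysis of infected cells.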 As to conditions: P. falciparum Indochina infected erythrocytes, osmotic lysis OD700; higher = more signal, called active from +8 up or from −8 down.
Assay [5] is described as follows: osmotic lysis modulators in infected erythrocytes, primary screen, PSAC antagonist project, cell-based, P. falciparum Indochina, OD700, 3 h (AID 1156). The conditions noted are these: higher = more signal, called active from +8 up or from −8 down.
Assay [6] in a line: PSAC antagonists in infected red cells, primary screen, cell-based, P. falciparum Indochina, OD700, 18 h (AID 1157). As to conditions: P. falciparum Indochina infected erythrocytes, osmotic lysis OD700, 18 h; higher = more signal, called active from +8 up or from −8 down.
A short description of assay [7]: modulators of S6 phosphorylation in cells, primary screen, cell-based, A549, cytoblot, luminescence, serum-stimulated (AID 1158).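 Also: serum-stimulated A549 lung adenocarcinoma cells; signal is phosphorylated S6 detected by cytoblot immunostaining with HRP secondary.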 The conditions noted are these: A549 phospho-S6 cytoblot, 5 h, higher = more signal.
Assay [8] has as its target NADPH oxidase 2 (Homo sapiens) (UniProt P04839). Kind of assay: NOX2-dependent H2O2 signal modulators, primary screen, NOX inhibitor project, cell-based, HEK293-NOX2, PMA-stimulated, Amplex Red fluorescence (AID 1159). Also: test concentration not given here. The conditions noted are these: 45 min, higher = more signal, called active from +8 up or from −8 down.
Assay [9] has as its target NADPH oxidase 4 (Homo sapiens) (UniProt Q9NPH5). Kind of assay: NOX4-dependent H2O2 signal modulators, primary screen, NOX inhibitor project, cell-based, HEK293-NOX4, tetracycline-induced, Amplex Red fluorescence (AID 1160). The conditions noted are these: 45 min, higher = more signal, called active from +8 up or from −8 down.
Assay [10] concerns the target NADPH oxidase 5 (Homo sapiens) (UniProt Q96PH1). Kind of assay: NOX5-dependent H2O2 signal modulators, primary screen, NOX inhibitor project, cell-based, HEK293-NOX5, Amplex Red fluorescence (AID 1161). The conditions noted are these: HEK293-NOX5, ionomycin, 45 min, higher = more signal.

Calls of active or inactive are those of the source.

Sequence of NADPH oxidase 5 (Homo sapiens) (Q96PH1 whole entry, looked up): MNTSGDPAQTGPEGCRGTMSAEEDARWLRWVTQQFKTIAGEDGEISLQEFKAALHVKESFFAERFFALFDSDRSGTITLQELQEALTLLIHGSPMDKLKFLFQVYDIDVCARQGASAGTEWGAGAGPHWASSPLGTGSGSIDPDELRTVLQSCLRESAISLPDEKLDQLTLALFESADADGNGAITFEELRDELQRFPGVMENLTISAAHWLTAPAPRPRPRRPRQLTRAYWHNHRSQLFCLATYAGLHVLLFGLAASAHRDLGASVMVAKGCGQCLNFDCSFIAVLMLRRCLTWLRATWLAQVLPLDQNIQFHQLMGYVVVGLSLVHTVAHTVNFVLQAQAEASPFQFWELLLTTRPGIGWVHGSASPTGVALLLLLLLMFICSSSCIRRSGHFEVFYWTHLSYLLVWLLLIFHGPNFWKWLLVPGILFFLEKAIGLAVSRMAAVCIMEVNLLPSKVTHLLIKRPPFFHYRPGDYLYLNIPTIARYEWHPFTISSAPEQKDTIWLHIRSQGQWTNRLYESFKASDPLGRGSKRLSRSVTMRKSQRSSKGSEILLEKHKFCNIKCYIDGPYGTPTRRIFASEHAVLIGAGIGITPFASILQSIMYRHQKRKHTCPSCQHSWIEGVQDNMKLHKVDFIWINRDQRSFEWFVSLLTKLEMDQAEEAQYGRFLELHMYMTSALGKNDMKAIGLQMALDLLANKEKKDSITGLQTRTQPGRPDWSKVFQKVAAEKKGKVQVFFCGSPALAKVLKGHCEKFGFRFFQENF
Sequence of NADPH oxidase 4 (Homo sapiens) (Q9NPH5 whole entry, looked up): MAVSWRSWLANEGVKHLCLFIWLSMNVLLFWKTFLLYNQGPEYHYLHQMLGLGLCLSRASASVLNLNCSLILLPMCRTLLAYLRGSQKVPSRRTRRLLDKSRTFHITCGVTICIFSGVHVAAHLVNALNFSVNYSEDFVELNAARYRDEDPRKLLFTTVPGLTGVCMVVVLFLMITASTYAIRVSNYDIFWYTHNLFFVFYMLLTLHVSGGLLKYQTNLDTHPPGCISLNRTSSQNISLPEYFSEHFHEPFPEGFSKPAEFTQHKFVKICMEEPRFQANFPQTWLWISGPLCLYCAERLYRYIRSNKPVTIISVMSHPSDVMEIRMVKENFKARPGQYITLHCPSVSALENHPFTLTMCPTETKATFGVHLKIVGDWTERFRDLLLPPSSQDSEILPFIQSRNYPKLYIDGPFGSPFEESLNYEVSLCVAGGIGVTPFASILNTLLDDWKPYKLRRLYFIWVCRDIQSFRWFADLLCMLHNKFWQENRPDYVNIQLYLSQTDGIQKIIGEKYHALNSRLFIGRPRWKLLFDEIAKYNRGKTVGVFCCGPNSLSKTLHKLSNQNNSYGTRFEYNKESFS
Sequence of NADPH oxidase 2 (Homo sapiens) (P04839 whole entry, looked up): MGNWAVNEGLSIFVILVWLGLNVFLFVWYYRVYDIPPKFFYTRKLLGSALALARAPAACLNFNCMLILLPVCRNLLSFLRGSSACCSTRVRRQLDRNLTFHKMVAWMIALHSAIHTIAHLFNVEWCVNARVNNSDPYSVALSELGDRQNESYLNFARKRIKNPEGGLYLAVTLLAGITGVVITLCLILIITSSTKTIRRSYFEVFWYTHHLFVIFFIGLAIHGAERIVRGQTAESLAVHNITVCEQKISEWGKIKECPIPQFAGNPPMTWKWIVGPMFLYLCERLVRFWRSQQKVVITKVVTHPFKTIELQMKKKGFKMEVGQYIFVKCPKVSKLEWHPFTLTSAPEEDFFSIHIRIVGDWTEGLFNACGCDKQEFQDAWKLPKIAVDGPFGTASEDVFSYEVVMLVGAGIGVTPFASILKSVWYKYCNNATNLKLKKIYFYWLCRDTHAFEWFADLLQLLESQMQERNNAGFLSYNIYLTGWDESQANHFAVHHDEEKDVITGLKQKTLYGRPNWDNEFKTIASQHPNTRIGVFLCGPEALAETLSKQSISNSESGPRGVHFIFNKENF

As to `COC(=O)[C@@]1(Cc2ccccc2)[C@H]2c3cc(C(=O)N(C)C)n(Cc4ccsc4Br)c3C[C@H]2CN1C(=O)c1ccccc1`, the z-score in assay [1] was -0.775 (inactive); in assay [3], 6.57 (inactive); in [4], 1.07 (inactive); in assay [5], 0.923 (inactive); in assay [6], 1.25 (inactive); in [7] it was -0.259. For the same molecule, the z-score in assay [8] is -0.111 (inactive); in assay [9], 0.106 (inactive); in assay [10] it was 0.723. Also, the composite z-score in [2] was 1.04.

Take `CC1CC/C=C\[C@H]2OC34C=CCN(Cc5ccccc5)C(=O)[C@H]3N(CCCO)C(=O)[C@@H]4C2C(=O)O1` (stereo not given in full): the z-score in assay [1] is 0.144 (inactive); in assay [3] it was 0.329 (inactive); in assay [4], -0.093 (inactive); in assay [5] it was -0.316 (inactive); in assay [6], -0.254 (inactive); in assay [7], -0.102. Further, the z-score in assay [8] is 1.66 (inactive); in [9] it was 0.366 (inactive); in assay [10], 3.18. For the same molecule, in assay [2], the composite z-score is -0.147.

Turning to `COC(=O)[C@@]1(Cc2ccc(F)cc2)[C@H]2c3cc(C(=O)N4CCCC4)n(CCCNc4ncc(C(F)(F)F)cc4Cl)c3C[C@H]2CN1C(=O)c1ccccc1`, the z-score in assay [1] was -2.31 (inactive); in assay [3] it was 1.58 (inactive); in [4], 0.852 (inactive); in assay [5] it was 1.01 (inactive); in [6] it was 0.863 (inactive); in [7] it was -0.626. Besides, the values for the z-score in [8], in assay [9] and in [10] were -0.299 (inactive), -2.23 (inactive) and -0.307, respectively. In addition, the composite z-score in assay [2] was determined as 0.4.

Turning to `CC(C)C(O)C1C=CC2C(=O)N(c3ccccc3)C(=O)C2N1Nc1ccc([N+](=O)[O-])cc1` (stereo not given), the z-score in [1] is -0.467 (inactive); in [3], 11 (active); in [4] it was 1.48 (inactive); in assay [5], 0.928 (inactive); in [6] it was 0.779 (inactive); in assay [7] it was -0.326. In addition, the values for the z-score in [8], in assay [9] and in [10] were -0.59 (inactive), -1.82 (inactive) and -1.23, respectively. The same molecule registered a composite z-score in assay [2] of 0.0045.

Regarding `COC(=O)[C@@]1(Cc2ccc(OC)cc2)[C@H]2c3cc(C(=O)N(C)C)n(Cc4ccc(S(C)(=O)=O)cc4)c3C[C@H]2CN1C(=O)c1ccccc1`, the z-score is -0.752 (inactive) in assay [1]; 1.85 (inactive) in assay [3]; 0.451 (inactive) in assay [4]; 0.954 (inactive) in assay [5]; -0.336 (inactive) in assay [6]; 4.44 in assay [7]. Also, the z-score was 1.04 (inactive) in [8], 1.74 (inactive) in assay [9] and -3.36 in [10]. This molecule also showed a composite z-score in [2] of 1.06.

Turning to `COC(=O)[C@@]1(Cc2ccc(OC)cc2)[C@H]2c3cc(C(=O)N(C)C)n(CCc4ccccn4)c3C[C@H]2CN1C(=O)c1ccccc1`, the z-score in assay [1] was -1.83 (inactive); in assay [3] it was 3.81 (inactive); in assay [4], 1.77 (inactive); in [5], 1.01 (inactive); in assay [6] it was 1.58 (inactive); in assay [7], -0.334. For the same molecule, the z-score in assay [8] is 0.63 (inactive); in [9], -0.925 (inactive); in assay [10] it was -1.04. Further, in [2], the composite z-score was 1.64.

For `COC(=O)[C@@]1(CCS(=O)(=O)c2ccccc2)N=C(c2ccc(OCCCO)cc2)O[C@H]1c1ccccc1CN=[N+]=[N-]`, the z-score in [1] is -0.146 (inactive); in [3], 19.6 (active); in [4] it was 3.74 (inactive); in assay [5], 1.26 (inactive); in assay [6], 1.33 (inactive); in [7], 0.208. For the same molecule, the results for the z-score in assay [8], in assay [9] and in assay [10] were -0.899 (inactive), 0.495 (inactive) and -0.807, respectively. The composite z-score in assay [2] amounted to 0.365.

Regarding `CC(C)C[C@@H]1NC(=O)[C@@H]2C[C@H](C(=O)NCc3ccc(F)cc3)[C@H](c3cccc(OCCO)c3)N2C1=O`, the z-score in [1] was 1.39 (inactive); in assay [3] it was 8.19 (active); in assay [4], 0.722 (inactive); in assay [5], -1.79 (inactive); in assay [6] it was 0.546 (inactive); in assay [7] it was 0.74. In addition, the results for the z-score in assay [8], in assay [9] and in [10] were 1.33 (inactive), 1.08 (inactive) and 1.44, respectively. Besides, in [2], the composite z-score is -0.204.

Regarding `CCCCCN1CC=CC23O[C@@H]4/C=C\CCC(C)OC(=O)C4[C@H]2C(=O)N(C(C)CO)[C@@H]3C1=O` (stereo not given in full), the z-score in [1] is 0.585 (inactive); in assay [3], 0.901 (inactive); in assay [4] it was -0.356 (inactive); in assay [5], 0.847 (inactive); in assay [6] it was 0.355 (inactive); in assay [7], -0.0749. The z-score in [8] was 0.642 (inactive); in assay [9], -0.2 (inactive); in [10], 1.84. The composite z-score in assay [2] turned out to be 0.0077.

Take `COC(=O)[C@@]1(Cc2ccc(F)cc2)[C@H]2c3cc(C(=O)N(C)C)n(Cc4ccc(Cl)c(C(F)(F)F)c4)c3C[C@H]2CN1C(=O)c1ccccc1`: the z-score is -1.91 (inactive) in [1]; 7.17 (inactive) in assay [3]; 2.13 (inactive) in assay [4]; 0.512 (inactive) in assay [5]; 1.72 (inactive) in [6]; -0.186 in assay [7]. Also, the z-score in assay [8] is 0.23 (inactive); in assay [9] it was -1.2 (inactive); in [10], 0.627. In assay [2], this molecule returned a composite z-score of 1.54.

Take `O=C1N[C@@H](Cc2ccccc2)C(=O)N2[C@@H]1C[C@@H](C(=O)O)[C@H]2c1cccc(OCCO)c1`: the z-score in [1] is 0.931 (inactive); in [3], 6.39 (inactive); in [4], 1.12 (inactive); in assay [5], -2.03 (inactive); in assay [6], 0.375 (inactive); in assay [7], 1.17. The z-score is -2.21 (inactive) in assay [8], -2.89 (inactive) in assay [9] and -0.102 in [10]. In assay [2], this molecule returned a composite z-score of 0.0903.

As for `COC(=O)[C@@]1(Cc2ccc(OC)cc2)[C@H]2c3cc(C(=O)N(C)C)n(Cc4ccccn4)c3C[C@H]2CN1C(=O)c1ccccc1`, the z-score in assay [1] is -1.76 (inactive); in [3] it was 1.63 (inactive); in [4] it was 0.463 (inactive); in assay [5] it was 1.01 (inactive); in assay [6], 0.863 (inactive); in assay [7], 0.704. Besides, the z-score in assay [8] was 0.188 (inactive); in assay [9], -1.32 (inactive); in assay [10], -2.73. The composite z-score in assay [2] is 0.771.

For the molecule `COCCOC(=O)N1C(=O)[C@@]2(c3ccccc31)[C@H](c1ccccc1OCCO)N1[C@H](c3ccccc3)[C@H](c3ccccc3)OC(=O)[C@H]1[C@@H]2C(=O)N1CCN(c2ncccn2)CC1`, the z-score in assay [1] was -0.102 (inactive); in assay [3], 4.19 (inactive); in [4], 2.16 (inactive); in assay [5], 0.98 (inactive); in [6] it was 1.49 (inactive); in assay [7], -0.248. The z-score in [8] is -0.652 (inactive); in assay [9], -0.44 (inactive); in assay [10] it was 0.183. The same molecule gave a composite z-score in assay [2] of 0.0402.

Source of the values: PubChem BioAssay.
